ROMK primary – modulates human ROMK potassium channel activity. P48048. Tet-inducible ROMK, thallium flux fluorescence; actives lie on both sides. B-score at 10 µM. 130,000 compounds, 2% hits. AID 1918;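 active means signal ratio slope over the read window, or its plate-corrected B-score, at least 3 SD from the plate mean, either direction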;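 further: B-score of the F/F0 ratio slope over 7 to 12 s after thallium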
Target sequence (P48048 whole entry, looked up): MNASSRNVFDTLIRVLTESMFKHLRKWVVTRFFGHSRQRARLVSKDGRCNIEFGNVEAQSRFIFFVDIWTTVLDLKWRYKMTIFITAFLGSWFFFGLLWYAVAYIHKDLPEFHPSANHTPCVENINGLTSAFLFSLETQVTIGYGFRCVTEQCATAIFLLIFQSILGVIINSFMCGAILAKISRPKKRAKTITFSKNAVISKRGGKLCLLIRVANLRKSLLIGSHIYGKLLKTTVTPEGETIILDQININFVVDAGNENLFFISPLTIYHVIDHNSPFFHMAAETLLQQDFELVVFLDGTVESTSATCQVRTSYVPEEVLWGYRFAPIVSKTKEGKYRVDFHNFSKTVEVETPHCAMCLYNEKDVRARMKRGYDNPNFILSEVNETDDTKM
Insulin prom inh – TRM-6 insulin promoter activity inhibition; AID 1273; 130,000 compounds, 0.9% hits; TRM-6 cells (human fetal islet line), insulin promoter-eGFP reporter, imaging; reporter expression induced with tamoxifen; inhibition, % at 2 µM;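 active means inhibition above the mean plus 3 SD, with well images judged a real hit on visual review, cut at about 60% in these data, passing the limit was not always enough; inconclusive means inhibition over the cutoff but images rejected on review; inactive means inhibition not above the cutoff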
TbHK1 inh – T. brucei hexokinase 1 inhibition | inhibition, % at 10 µM | 220,000 compounds, 0.11% hits | recombinant TbHK1, G6PDH-coupled NADH A340 | AID 1430;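 active means inhibition of 50% or more in the single-dose primary screen; inactive means inhibition below 50%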
Ins promoter up – MIN6 insulin promoter up-regulation | MIN6 insulin promoter-GFP reporter, high-content imaging; stronger effect = higher value | z-score at 5 µM | 190,000 compounds, 0.3% hits | AID 1625;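 active means z-score above 3 at 5 µM with at least 500 cells counted in the well; inconclusive means wells under 500 cells, flagged as cytotoxic or low count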
HSV replic up – HSV replication enhancement | AID 1956 | HSV replication augmentation in cells, fold increase | 220,000 compounds, 0.005% hits | maximum fold increase; in the data active means maximum fold increase above about 1.5; inconclusive means no clear call, values can overlap the other calls; tested in PC3 cells
Hits are given with their value; – = inactive; ? = inconclusive; · = no result shown. The full list was thinned out, with hits kept by preference.

SMILES	ROMK primary	Insulin prom inh	TbHK1 inh	Ins promoter up	HSV replic up
CCOC(=O)c1sc2nc(-c3cccnc3)ccc2c1N	–	71	–	–	–
CCN(CCNC(=O)C1CCN(S(=O)(=O)CC)CC1)c1ccccc1	–	–	–	–	–
O=C(CSc1ccc(-c2ccco2)nn1)NC1CCCCC1	·	–	–	–	·
CCC1/C(=N\O)CC(c2ccco2)NC1c1ccco1 (stereo not given)	·	–	–	·	–
O=S(=O)(Cc1ccc(Cl)cc1)c1ccccc1-c1nnc(-c2ccccc2)o1	·	–	–	13.8	–
CCOCC(=O)Nc1c(C)n(C)n(-c2ccccc2)c1=O	·	·	–	–	–
O=C(Nc1nnc(C2=COCCO2)o1)c1ccc(S(=O)(=O)N2CCCCC2)cc1	–	·	–	·	–
O=C(C1CCN(S(=O)(=O)N2CCCCC2)CC1)N1CCCCC1	–	–	–	–	–
COc1cc2c(cc1NC(=O)Cc1ccc(C)cc1)oc1ccccc12	–	–	–	·	–
Cc1cc[n+](-c2[nH]c(=O)sc2/C=N/N=C(\[O-])c2ccccc2)cc1	·	·	–	–	–
COc1ccc(CC(=O)NCc2n[nH]c(=S)n2-c2cccc(C)c2)cc1	–	71	–	–	–
CC(=O)Nc1cc2c(cc1C(=O)C(C)C)OCCO2	·	–	–	–	–
C[n+]1cc(C(=O)N2CCCCC2)ccc1/C=C/c1c[nH]c2ccccc12	·	·	–	4	?
CCC(C)NC(=O)NC1C(NC(=O)NC(C)CC)N(C)C(=O)N1C (stereo not given)	–	–	–	–	–
O=C1CCC(C(=O)N(Cc2cccs2)C2(C(=O)NC3CCCCC3)CCCCC2)N1 (stereo not given)	–	–	–	–	–
CCCCCCc1cc2cc(-c3nnc(-c4ccccc4OC)o3)c(=O)oc2cc1O	·	–	–	8.91	·
CCCN1C(=O)/C(=C/c2c(NCCCOCC)nc3c(C)cccn3c2=O)SC1=S	–	–	–	5.71	?
COc1cc2c(cc1NC(=S)Nc1cccc(C(F)(F)F)c1)oc1ccccc12	·	–	–	–	–
CCOC(=O)COc1ccc(C(=O)NC2CCCCC2)cc1	·	–	–	4.25	–
O=Cc1c(N2CCSCC2)nc2ccccn2c1=O	–	·	–	–	–
O=C1OC(c2ccc3c(c2)OCO3)N(C(=O)c2ccc(Cl)c(Cl)c2)c2ccccc21 (stereo not given)	0.533	–	–	–	–
Cc1cc(C(=O)CCl)c(C)n1-c1ccon1	–	82	–	–	–
CC(=O)OC(C(=O)NCc1ccco1)c1cccnc1 (stereo not given)	–	76	–	–	–
Nc1ccc(Sc2ccccc2CC(=O)O)cc1	·	–	–	–	–
CCCc1nc2c(=O)n(C)c(=O)nc-2n(C)n1	·	·	–	–	–
SMILES	ROMK primary	Insulin prom inh	TbHK1 inh	Ins promoter up	HSV replic up
Cc1nc(NC(=O)COC(=O)CCS(=O)(=O)c2ccccc2Cl)c(Cl)cc1Cl	·	–	–	4.24	–
CCO/C([O-])=N/c1sn[n+](C)c1C	·	·	–	–	–
CCOC(=O)Cn1c(=NC(=O)c2ccc([N+](=O)[O-])s2)sc2ccccc21	–	–	–	–	–
O=C(NC(Cc1c[nH]c2ccccc12)C(=O)O)/C(=C/c1ccc2c(c1)OCO2)NC(=O)c1ccccc1 (stereo not given)	–	73	–	·	–
O=C(NCc1ccco1)c1cc2ccc(O)cc2oc1=O	·	92	–	–	–
Cc1cccc2sc(NNC(=O)c3ccc(S(=O)(=O)N4CCCC(C)C4)cc3)nc12 (stereo not given)	–	65.0	–	–	·
CCOC(=O)CC1C(=O)NCCN1c1nc2c(C)cccn2c(=O)c1/C=C1\SC(=S)N(CC(C)C)C1=O (stereo not given)	·	·	–	16.9	?
Cc1nc2c(cnn2-c2ccccc2)c(=O)[nH]1	·	·	–	–	–
CCn1c(=O)n(-c2ccc(Cl)cc2)c(=O)c2c3c(sc21)COC(C)(C)C3	·	74.3	–	–	–
c1ccc(-c2csc3ncnc(NCCN4CCOCC4)c23)cc1	·	81	–	·	–
Cc1cc(C(=O)OCC(=O)NCc2ccco2)c(C)o1	–	–	–	–	–
CCCc1nc2ccccc2n1Cc1ccccc1OC	·	·	–	–	–
Cc1cc(C)c(-c2c(O)c3cnn(-c4ccccc4)c3[nH]c2=O)c(C)c1	–	67	–	–	–
NN=C1c2cc([N+](=O)[O-])ccc2-c2ccc([N+](=O)[O-])cc21	–	·	–	–	–
COc1cc(CN2CCN(Cc3ccc(C)cc3)C(CCO)C2)ccc1O (stereo not given)	–	78.3	–	·	–
CC(C)c1cc(C(=O)N/N=C/c2cccnc2)n[nH]1	·	–	–	–	–
COc1ccc(C(N)=S)cc1	–	–	–	–	–
COc1cc(C(=O)NC(=S)N(CCc2ccccc2)CCc2ccccc2)cc(OC)c1OC	3.3	–	–	·	–
CCn1c(O)c(C=C2N=c3ccccc3=N2)sc1=S	–	–	–	–	–
CC(C)N1CCC(N2CCN(Cc3cc4c(cc3Cl)OCO4)CC2CCO)CC1 (stereo not given)	–	–	–	–	–
O=c1[nH]c(-c2ccccn2)cc2ccccc12	–	67	–	–	–
O=C(c1cccc(-c2ccc(O)cc2)c1)N1CCN(c2ccc(F)cc2)CC1	–	68.4	–	–	–
COc1ccc(NC(=O)c2cc([N+](=O)[O-])ccc2O)cc1	4.5	·	–	·	–
O=C(COc1ccc([N+](=O)[O-])cc1)Nc1nnc(-c2cccnc2)s1	·	·	–	–	–
O=C(OCC(=O)N1CCCc2ccccc21)c1ccc(Cl)nc1	–	80.0	–	–	–
SMILES	ROMK primary	Insulin prom inh	TbHK1 inh	Ins promoter up	HSV replic up
Cc1ccc(OCC(=O)Nc2cnn(CCCC(=O)O)c2)c([N+](=O)[O-])c1	–	·	–	–	–
COc1cccc(C(=O)NCc2n[nH]c(=S)n2-c2cccc(C)c2)c1	–	·	–	–	–
CCOC(=O)N1CCC(N2CCN(S(=O)(=O)c3ccc(C)cc3)CC2)CC1	–	67	–	–	–
COC(=O)c1c[nH]n2c(=O)c(Cc3ccc(F)cc3Cl)c(C)nc12	–	·	–	3.4	–
N#Cc1ccc(CSc2nnc(NC(=O)c3ccc4ncsc4c3)s2)cc1	–	·	–	4.4	–
Cc1ccc(C2=Nc3ccccc3N=C(C(Cl)Cl)C2)cc1	–	82.3	–	·	–
CS(=O)(=O)N(CC(=O)N1CCCC1)c1ccc(OCc2ccccc2)cc1	–	75.0	–	–	–
O=C(CN1C(=O)S/C(=C/c2cccnc2)C1=O)N1CCOCC1	–	71.4	–	–	–
CCCNC(=O)N1CCC(C(=O)c2ccc(Cl)cc2)CC1	·	–	–	3.79	–
C(=C1/CCCC2=C1Nc1ncnn1C2c1ccccc1)/c1ccccc1 (stereo not given)	·	73	–	–	–
CCOc1ccc(C(=O)NCC(=O)OCC(=O)N2CCCCC2)cc1	0.946	–	–	–	–
COCC(C)NC(=O)NC1(C(F)(F)F)Oc2ccc(Cl)cc2O1 (stereo not given)	–	71	–	–	–
O=C(Nc1nnc(SCc2c(Cl)cccc2Cl)s1)c1ccc2ncsc2c1	–	·	–	–	–
O=C(NCc1ccco1)c1ccc(C(F)(F)F)cc1	–	78	–	–	–
COc1cccc2c1OCC(CN1CCN(CCC(C)C)C(CCO)C1)=C2 (stereo not given)	–	·	–	–	–

Screening data as filed in PubChem.
